Source: PubChem BioAssay (National Center for Advancing Translational Sciences (NCATS))
HT1080-NT tox: kills 2HG-producing HT-1080-NT fibrosarcoma cells. HT-1080-NT fibrosarcoma viability, CellTiter-Glo ATP luminescence, 48 h. Potency, µM (top dose mostly 46.1 µM), for the others: at the highest dose activity, negative = less viability, hits mostly cytotoxic. 360,000 compounds, 1.6% hits. AID 686970;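 further: NT is the 2HG producing partner of a matched IDH1 knockdown line; 0% = DMSO-treated cells and -100% = media-only wells without cells; nearly all actives have a fitted effect of over 55% in size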
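750 cells/well, RPMI + 5% FBS; 2 h settle, compound pin-transfer, 48 h at 37 degrees C. CellTiter-Glo 10 min RT, luminescence. Normalized to DMSO and media-only wells.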
ATXN2 expr inh: inhibitors of ATXN2 expression | HEK-293 ATXN2-luciferase reporter, luminescence, 24 h | Potency, µM (top dose mostly 57 µM), inactives show top-dose activity change, negative = inhibition, hits mostly inhibitors | AID 1745845 | 360,000 compounds, 0.72% hits; further: on the % scale 0 is the no-effect control and ±100 the full control effect; nearly all actives have a fitted effect of over 55% in size
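qHTS (up to 57 uM final) was run with 24 h compound exposure of reporter cells at 37 °C. Each well was multiplexed: SteadyGlo luminescence measured ATXN2-luciferase expression after a fluorogenic Gly-Phe-AFC viability readout (25 uM final).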
HepG2 tox: kills HepG2 cells in TGF-b inhibitor counter-screen. HepG2 CAGA-GFP viability, ATP luminescence, 18 h. Potency, µM (doses to about 46.1 µM), inactives show at the highest dose activity change, negative = cytotoxicity, usual class: cytotoxic. 410,000 compounds, 0.76% hits. AID 588856
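HepG2 CAGA-GFP cells (1000/well, DMEM with 1% FBS) received compound, then TGF-beta at 500 pg/mL final, and were incubated 18 hours at 37 degrees C. Viability was read by CellTiter-Glo luminescence. Media-only wells were set as complete cell-killing and DMSO as no toxicity.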
HT1080 IDH1KD tx: HT-1080 IDH1 knockdown cell toxicity (counter line). HT-1080 IDH1 knockdown viability, ATP luminescence, 48 h. Potency, µM (series often up to 46.1 µM), inactives show at the highest dose activity, negative = toxicity, most hits filed as cytotoxic. 360,000 compounds, 2% hits. AID 686971;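 further: 0% = DMSO wells and -100% = cell-free medium wells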
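Using the IDH1-knockdown HT-1080 line run in the same batch and compound series as the NT line, viability after 48 h at 37 °C was determined by CellTiter-Glo luminescence and expressed as % activity.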
ATXN viability: reduces viability in counter-screen for ATXN expression inhibitors; S2 cells (HEK-293 line with an ATXN2-luciferase reporter) viability, CellTiter-Fluor protease fluorescence, 24 h; Potency, µM (series often up to 56.7 µM), actives largely listed as cytotoxic; 400,000 compounds, 0.49% hits; AID 651635; further: nearly all actives have a fitted effect of over 40% in size
TGFb inhibitor: TGF-b pathway inhibition | AID 588855 | HepG2 CAGA-GFP TGF-b/SMAD3 reporter, GFP fluorescence, 18 h; TGF-beta stimulated, 500 pg/mL final | 410,000 compounds, 1.2% hits | Potency, µM (top dose mostly 46.1 µM), for inactives: top-dose activity, negative = inhibition, hits mostly inhibitors; further: on the % scale 0 is the no-effect control and ±100 the full control effect; nearly all actives have a fitted effect of over 65% in size
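Using HEPG2 CAGA-GFP reporter cells at 1000 cells/well, we pinned test compounds, stimulated with recombinant TGF-beta (500 pg/mL final) and measured total well GFP after 18 h.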
* hit, by the source's call; i = inactive; ? = inconclusive; · = not tested or not shown; ! = not confirmed by another sample; [ ] = dose if it differs, or a comment. Sampled rows, rich in hits. Any-hit rate of the full collection: about 3.9%. The call rests on the fitted dose curve; in most records, active means well fitted curve in the direction sought with a large enough effect; inconclusive means small, poorly fitted or top-dose-only effect, or another doubt; inactive means no such curve, though single readings can be large; an effect the other way counts as inactive or inconclusive. Potency means the concentration at half of the fitted maximal effect.

SMILES	HT1080-NT tox	ATXN2 expr inh	HepG2 tox	HT1080 IDH1KD tx	ATXN viability	TGFb inhibitor
CCOC(=O)c1c(C)oc2ccc(N(C(=O)c3ccncc3)S(=O)(=O)c3ccc(F)cc3C)cc12	·	?	14µM*	·	?	?
CC(C)CCC(CCNCc1ccccn1)c1ccc(Cl)cc1 (stereo not given)	?	-37%	20µM*	?	i	0%
CC(=O)NCc1ccc(C(=O)CCl)s1	?	?	11µM*	?	·	?
CCOc1ccc(NC(=O)Cn2cc(C(=O)c3ccc(CC)cc3)c(=O)c3cc4c(cc32)OCO4)cc1	·	11%	-1%	·	i	-16%
COc1ccc(CNCCC(c2ccccc2)c2ccc(OC(C)C)cc2)cc1OC (stereo not given)	21µM*	-24%	-104%	18µM*	i	?
O=C(N[C@@H]1c2ccccc2C2(CCN(C(=O)c3cc4ccccc4oc3=O)CC2)[C@H]1O)c1cccnc1	·	·	·	·	i	·
COc1cc(-c2cc(C)c3cccc(OC)c3n2)cc2c1OCCN(C(=O)CCn1nc(C)cc1C)C2	·	·	·	·	i	·
COc1cc(/C=N/NC(=O)c2cc(-c3cccc(Br)c3)nc3ccccc23)cc(OC)c1O	?	-24%	-16%	12µM*	i	?
CCN(CC)CCN1C(=O)/C(=C\c2ccc(Cl)c([N+](=O)[O-])c2)SC1=Nc1ccc(OC)cc1	2.6µM*	32µM*	20µM*	3.3µM*	·	?
O=C(CCS(=O)(=O)c1ccccc1)Nc1ncc([N+](=O)[O-])s1	21µM*	-5%	-58%	16µM*	i	16µM*
CCc1nc(SC)ncc1C(=O)N1CCN(c2cc(C)ccc2C)CC1	·	2%	1%	·	i	?
CC(C)NCCCC1(C(N)=O)c2ccccc2-c2ccccc21	·	3%	·	·	i	·
Cc1cnc(-n2ncc(C(=O)NCCc3ccccn3)c2C)nc1-c1ccc(F)cc1	·	·	·	·	i	·
CCCN(Cc1cccs1)C(=O)Nc1cc(C)cc(C)c1	·	·	-11%	·	·	-2%
COc1ccc(-c2c(C)nc3c(-c4ccccn4)cnn3c2N)cc1	-19%	48%	-37%	-14%	i	11µM*
CCOc1cnn(-c2cc(Oc3ccc(C)cc3)ncn2)c(=O)c1Cl	9%	3%	3%	9%	i	-6%
CC(C)N(C)c1ncnc2c1ncn2[C@H]1CN(Cc2ccc(-c3ccccc3)cc2)C[C@@H](CO)O1	23µM*	?	-87%	?	?	?
C=CCc1cccc(/C=N/NC(=O)c2ccc3nc[nH]c3c2)c1O	?	10µM*	4%	?	i	-5%
COc1cccc(-c2cc(C(=O)Nc3cccnc3)no2)c1	?	-14%	9%	12µM*	?	41%
Nc1nc(N)c2cc(Sc3cccc(C(F)(F)F)c3)ccc2n1	5.8µM*	·	-116%	5.8µM*	?	?
C(=C\c1ccccn1)/c1ccccc1	·	·	-32%	·	·	?
Cc1ccc(N=N/C(=C\O)C(=O)c2ccc(Cl)cc2)cc1	?	?	-29%	?	?	?
O=S(=O)(NCC(c1ccco1)N1CCN(c2ccc(F)cc2)CC1)c1cc(F)ccc1F (stereo not given)	·	·	-12%	·	·	-3%
CCOC(=O)c1ccc(-c2c(-c3ccc(OC)cc3)oc(=O)c3cc(OC)c(OC)cc23)cc1F	10%	1%	1%	11%	i	-2%
COC(=O)c1ccccc1-c1cc(C)cc2c1OC(CNC(=O)c1cnc(C)cn1)C2 (stereo not given)	·	·	·	·	i	·
SMILES	HT1080-NT tox	ATXN2 expr inh	HepG2 tox	HT1080 IDH1KD tx	ATXN viability	TGFb inhibitor
NCCCC[C@H](NC(=O)[C@@H]1CCCN1C(=O)[C@@H]1CSSC[C@H](N)C(=O)N[C@@H](Cc2ccc(O)cc2)C(=O)N[C@@H](Cc2ccccc2)C(=O)N[C@@H](CCC(N)=O)C(=O)N[C@@H](CC(N)=O)C(=O)N1)C(=O)NCC(N)=O	·	·	·	·	i	·
COc1ccc(-c2cc3nc(-c4ccccc4)cc(N4CCCC(O)C4)n3n2)cc1 (stereo not given)	?	·	-15%	21µM*	i	-22%
CNC(=O)N(O)C1N(/N=C/c2ccc(N(C)C)cc2)C(=S)SC1(C)C (stereo not given)	8%	5%	-18%	10%	i	-18%
COc1ccc(N=C2S/C(=C\c3ccc(Cl)c([N+](=O)[O-])c3)C(=O)N2CCN(C)C)cc1	?	·	-133%	21µM*	10µM*	?
OC[C@H]1O[C@@H](n2cnc3c2NC=NC[C@H]3O)C[C@@H]1O	·	·	·	·	i	·
Cc1ccccc1C(=O)Nc1ccc2nc(Nc3cccc(C(F)(F)F)c3)cc(C)c2c1	·	?	-20%	·	i	14µM*
CCN1C(=O)c2ccccc2Sc2ccc(NC(=O)Nc3ccc(C(C)=O)cc3)cc21	·	·	-23%	·	·	?
O=C1C(=O)C(c2cc(O)c(O)c(O)c2)Oc2cc(O)cc(O)c21 (stereo not given)	·	·	8%	·	·	-6%
O=C(N/N=C\c1c(O)ccc2ccccc12)c1cncc(Br)c1	?	?	-14%	1µM*	·	53%
Cn1cc(-c2cnn3c(N)c(Br)c([C@H]4CCCNC4)nc23)cn1	·	0.39µM*	·	·	·	·
Cc1ccc(C=Nc2ccccc2C(N)=O)s1	5.2µM*	12%	-1%	3.3µM*	?	?
Cc1cccc(C)c1N(CCCc1cccnc1)C(=O)C(C)N (stereo not given)	·	·	·	·	i	·
CCc1ccc(CNC(=O)c2sc3ncccc3c2-n2c(C)ccc2C)cc1	·	-34%	-43%	·	?	11µM*
O=C(N1CCN(c2ccccn2)CC1)N1c2ccccc2Sc2ccccc21	0.89µM*	38%	-23%	0.89µM*	i	?
O=C(c1ccc([N+](=O)[O-])o1)N(Cc1nnc(-c2ccccc2Cl)o1)C1CC1	0%	-20%	1%	7%	i	1%
COc1ccc(NC(=O)c2ccccc2SC)cc1OC	8%	0%	11%	10%	i	-1%
CC(C)Oc1ccc(CN2CCCC(CO)(Cc3ccc(F)cc3)C2)cc1 (stereo not given)	?	-17%	-37%	29µM*	i	-26%
O=C1c2[nH]nc(-c3ccccc3O)c2C(c2ccc(Cl)cc2)N1CCc1ccccc1 (stereo not given)	·	·	-91%	·	·	20µM*
COc1ccccc1N1C(=O)N(C(C)=O)C2C1Nc1ccccc1N2C (stereo not given)	16µM*	25µM*	-88%	-28%[9.24 µM]	i	?
